Screening results (PubChem)
This is one part of a sample in which hits are shown more often than they occur.
Pf Dd2 inh – inhibitors of Plasmodium falciparum Dd2 growth. P. falciparum Dd2 growth, SYBR Green, 72 h. Potency, µM (doses to about 28.9 µM), actives largely listed as inhibitors. 120,000 compounds, 4.3% hits. AID 1347417; active means well fitted inhibition curve with a large enough effect; further: nearly all actives have a fitted effect of over 65% in size
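Infected erythrocytes (Dd2, 0.3% parasitemia, 2.5% hematocrit final) are added to compound in RPMI-1640/Albumax II medium, grown 72 h at 37C in low oxygen, then lysed with saponin/Triton-X containing SYBR Green and read by fluorescence.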
Numbers stand for hits; 0 = inactive; [ ] = another dose, or the depositor's remark.

SMILES	Pf Dd2 inh
Cc1cccc(CN2CCc3c(n(Cc4cccnc4)n(CCc4ccccc4)c3=O)C2)n1	0
Cc1ccc(NC(=O)Cn2c(=O)n(Cc3ccco3)c(=O)c3ccc(C(=O)NC4CCCC4)cc32)c(C)c1	0
Cc1cccc(Cn2c(SCc3ccc(C(=O)NC4CCCCC4)cc3)nc3ccncc32)c1	0
CCOc1ccc(CCNC(=O)c2cn(-c3cccc(OC)c3)c(=O)c3ccccc23)cc1	0
COC(=O)[C@H](Cc1ccc(OC)cc1)NC(=O)[C@H]1CN(S(=O)(=O)c2ccccc2)CCN1C(=O)NC1CCCCC1	11µM
Cc1ccc(C(=O)N2CCC3(CC2)CCN(CCc2ccccc2)c2ccccc2O3)cc1	11.2µM
O=C(Cn1cccc1-c1nc(-c2ccc(F)cc2)no1)Nc1ccccc1	0
CCCSC1=NC2(CCN(C(=O)NC3CCCCC3)CC2)N=C1c1ccccc1	0
COCc1nnc2n1CCC(NC(=O)CCc1c(C)noc1C)CC2 (configuration not stated)	0
COc1ccc(CNC(=O)C(N)c2c(C)n[nH]c2C)c(F)c1F (configuration not stated)	0
Cc1ccc(NC(=O)c2ncn(-c3ccccc3)n2)cc1Cl	0
CCc1ccc(-n2c(=O)c3c(C)c(C(=O)N(C)C)sc3n(Cc3cccc(C)c3)c2=O)cc1	0
COc1ccc(CC(=O)N2CC3CC(C2)[C@H]2CCCC(=O)N2C3)cc1Cl (some centres not stated)	0
COc1cccc(-c2n[nH]c3c2C(c2ccccn2)N(C)C3=O)c1 (configuration not stated)	0
CC(=O)N1CCN(CC[C@@H]2CC[C@H](O)[C@@H](C(=O)N3CCOCC3)O2)CC1	0
CCCCN1C(=O)[C@@H]2C[C@@H](O)CN2C2(CN(Cc3ccc(OC)cc3)C2)C1=O	0
O=C(COCc1cc(-c2ccco2)on1)Nc1cccc(Cl)c1Cl	0
CN(C)Cc1nnc(C2CCN(C(=O)CCNS(C)(=O)=O)CC2)n1C	0
COc1cccc(CN2CCCC3(CN[S+](=O)([O-])c4ccccc4N3)C2)c1 (configuration not stated)	0
COc1ccc(-c2nnc(C[C@@H]3C[C@@H](C(C)C)[C@H](CN(C)CCC#N)C=C3C)o2)cc1	7.9µM
Cc1ccc(-c2ccccc2CN)cc1Cl	11µM
O=C(O)CCCC(=O)N1Cc2ccccc2CC2(CCCN(Cc3ccccc3)C2)C1 (configuration not stated)	0
CS(=O)(=O)Nc1ccc(C2(C(=O)NCc3ccc4c(c3)OCO4)CCCCC2)cc1	0
C[C@H]1[C@@H]2[C@@H](O)C([C@H](C)C(=O)NCc3ccccc3)CC[C@@]2(C)CC[C@@H]1NC(=O)c1ccc(C#N)cc1 (some centres not stated)	0
COCCn1c(C)cnc1CCNC(=O)c1ccc(OC)nc1	0
SMILES	Pf Dd2 inh
O=c1[nH]nc2n1CCNCC2	0
CCC1=C(C(=O)OC)C(c2cccc(C)c2)N2C(CC(=O)N3CCOCC3)=CSC2=N1 (configuration not stated)	0
Cc1ccc(CC(=O)N(Cc2nc(-c3ccc(C)cc3)no2)C(C)C)cc1	0
CCCN1CCC2(CCN([S+](=O)([O-])c3cccs3)CC2)Oc2ccccc21	11.2µM
COc1ccc([C@H]2C[C@@H](O)[C@@H](O)[C@@H]2NC(=O)c2c(-c3ccccc3)noc2C)cc1	0
Cc1nccn1CCNC(=O)C1CCCCC(=O)N1Cc1ccccc1 (configuration not stated)	0
COc1ccc(CN2CCn3c(nnc3-c3cccnc3)C2)cc1	0
Cc1ccc(OCCSc2nnc(-c3cccs3)o2)cc1Cl	0
CN(C)c1ccc(CN2CCC3(CC2)COc2ccccc2C(=O)N3)cc1	1.1µM
CC(=O)Nc1ccc(C2(C(=O)NCc3ccc4c(c3)OCO4)CCC2)cc1	0
COc1ccc(N2CCN(C(=O)CN3CCSc4ccccc43)CC2)cc1	0
CCOC(=O)N1CCc2c(sc(NCc3cccs3)c2C(=O)Nc2cc(Cl)ccc2OC)C1	8.91µM
Brc1ccc(-c2ccc(CNCCSc3nnnn3-c3ccccc3)o2)cc1	0
CNCCN1C(=O)CC[C@H]2CN(C(=O)c3cnc4nc(C)[nH]n4c3=O)CC[C@H]21	0
CC(C)C[C@@H](NC(=O)[C@@H]1C[C@@H](NS(=O)(=O)c2cn(C)cn2)CCN1C(=O)COCC(=O)O)C(N)=O	0
CNC(=O)[C@@H]1C[C@H](Oc2ccccc2)CN1C(=O)c1ccc(Cn2nc(C)cc2C)o1	0
CCC1=C(C(=O)OC)C(c2ccccc2)N2C(CC(=O)N(C)Cc3ccccc3)=CSC2=N1 (configuration not stated)	0
COc1ccc(N2CC3CCC(C2)N3Cc2cccc(-c3ccsc3)c2)cc1	0
CCn1ccc(C(=O)N2CC[C@H](c3nc(C)no3)[C@H](NC(=O)C3CC3)C2)n1	0[5.79 µM]
O=C([C@@H]1C[C@H](Oc2cccnc2)CN1C(=O)c1cc2ccccc2[nH]1)N1CCCC1	0
COc1ccc(-c2cc(C[C@H]3CNCC[C@H]3CC(=O)N3CCN(c4ccccc4OC)CC3)no2)cc1	0
O=C1CCN(Cc2ccccc2)CCOCCN1	0
CSc1cccc(NC(=O)Nc2ccc(-c3nnc4n3CCCC4)cc2)c1	0
COc1cc(NC(=O)Cn2c(-c3ccccc3)nc(C)c(CCO)c2=O)cc(OC)c1	8.9µM
O=C(NCc1ccco1)[C@@H]1Cc2nc[nH]c2CN1Cc1cccs1	0
SMILES	Pf Dd2 inh
Cc1cc(C(=O)NC2CC(=O)N(Cc3ccccc3C(F)(F)F)C2)nn1C (configuration not stated)	0
Cc1cnc(CC2CCN(S(=O)(=O)c3ccc4c(c3)CCC4)C2)n1CC1CC1 (configuration not stated)	0
COc1ccccc1NC(=O)Cn1nc2c(cc1=O)CCCC2	0
Cc1ccc(/C=C/c2onc(C)c2S(=O)(=O)N2CCC(C(=O)N3CCN(c4cc(C)ccc4C)CC3)CC2)cc1	8.9µM
O=C1N(C2CCCCC2)C[C@H]2CN(S(=O)(=O)c3ccc(F)cc3)CCN12	0
CCCCN(C)CCCNC(=O)C1CCN(c2nc3ccc(CC)cc3s2)CC1	11µM
COC1CCC12CCN(C(=O)NC1CCCCC1)CC2 (configuration not stated)	0
CC(=O)N1CCN(Cc2nc3c(n2Cc2ccccc2)C(=O)N(Cc2ccccc2C#N)CCN3)CC1	0
CCN(CC)Cc1nc(C2(O)CCN(C)CC2)cs1	0
Cc1noc(C)c1CC(=O)N1CCC(OCCOc2ccc(F)cc2)CC1	0
Cn1ccnc1C(=O)N1CCC(Oc2cccc(F)c2)C1 (configuration not stated)	7.9µM
CC(=O)N1CCc2c(sc3c2c(=O)n(Cc2ccccc2)c(=O)n3Cc2ccc(Cl)cc2)C1	0
CC(C)CCN1CC2(CCCN(C(=O)CN3C(=O)CN(C)C3=O)C2)CCC1=O (configuration not stated)	0
O=C(NC1CCCCC1)c1cc2c(s1)CCN(C(=O)c1ccc(F)cc1)C2	0
CC(=O)c1ccc(NC(=O)N2C[C@@H]3C[C@H](C2)c2ccc(NC(=O)c4cccs4)c(=O)n2C3)cc1	0
O=C(Nc1ccc(C(F)(F)F)cc1)C1CCC(CNS(=O)(=O)c2cccc3nsnc23)CC1 (configuration not stated)	2.8µM
Cc1cccc(-c2nc(Cn3c(-c4ccccc4)nc(C)c(CCO)c3=O)c(C)o2)c1	0
Cc1cnn(C2(C(=O)O)CCN(C(=O)c3cnn4cccnc34)CC2)c1	0
COc1ccc(C(=O)NC2CCN(c3cc(-c4ccccc4)[nH]n3)C2)c(OC)c1 (configuration not stated)	4.5µM
Cc1cnc(CC2CCCN(C(=O)COc3ccccc3)C2)n1Cc1ccc(F)cc1 (configuration not stated)	0
CCCn1cc(C2CCN(S(=O)(=O)c3c(C)c(C)cc(C)c3C)CC2)c2ccccc21	10µM
